# Values joined by “and” are separate entries in the source; they are usually repeats but may differ in a detail not shown here. Equal values may be shown once.
# Legend:
# [1] = target: Sphingosine kinase 1 (Homo sapiens) (UniProt Q9NYA1); conditions: at 1 µM;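 also: mean SPHK1 inhibition value reported from the GSK PKIS kinase panel screen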
# [2] = target: T1, Sphingosine kinase 2 (Homo sapiens) (UniProt Q9NRA0); conditions: at 0.1 µM
# T1 sequence (whole entry): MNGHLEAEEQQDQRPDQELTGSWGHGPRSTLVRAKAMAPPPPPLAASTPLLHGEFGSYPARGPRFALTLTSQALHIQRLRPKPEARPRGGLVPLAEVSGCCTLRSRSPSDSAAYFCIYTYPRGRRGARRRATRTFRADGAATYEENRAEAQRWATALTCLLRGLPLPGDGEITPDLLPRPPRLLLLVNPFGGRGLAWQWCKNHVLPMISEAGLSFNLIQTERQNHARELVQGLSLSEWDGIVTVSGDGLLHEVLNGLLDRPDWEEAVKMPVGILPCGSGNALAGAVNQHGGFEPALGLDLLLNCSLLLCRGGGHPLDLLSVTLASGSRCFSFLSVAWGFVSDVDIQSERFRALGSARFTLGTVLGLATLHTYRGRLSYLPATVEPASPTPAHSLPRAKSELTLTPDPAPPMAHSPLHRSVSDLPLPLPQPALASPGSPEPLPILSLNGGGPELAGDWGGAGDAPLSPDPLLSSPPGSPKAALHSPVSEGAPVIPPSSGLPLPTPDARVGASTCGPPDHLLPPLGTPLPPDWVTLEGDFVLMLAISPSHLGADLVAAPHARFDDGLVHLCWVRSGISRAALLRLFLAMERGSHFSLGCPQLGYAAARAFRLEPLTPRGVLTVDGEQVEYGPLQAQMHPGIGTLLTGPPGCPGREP
# [3] = target: T1, Sphingosine kinase 2 (Homo sapiens); conditions: at 1 µM
# [4] = target: Casein kinase II subunit alpha (Homo sapiens) (UniProt P68400); conditions: at 0.1 µM
# [5] = target: Casein kinase II subunit alpha (Homo sapiens) (UniProt P68400); conditions: at 1 µM
# [6] = target: T2, Inhibitor of nuclear factor kappa-B kinase subunit alpha (Homo sapiens) (UniProt O15111); conditions: at 0.1 µM
# T2 sequence (whole entry): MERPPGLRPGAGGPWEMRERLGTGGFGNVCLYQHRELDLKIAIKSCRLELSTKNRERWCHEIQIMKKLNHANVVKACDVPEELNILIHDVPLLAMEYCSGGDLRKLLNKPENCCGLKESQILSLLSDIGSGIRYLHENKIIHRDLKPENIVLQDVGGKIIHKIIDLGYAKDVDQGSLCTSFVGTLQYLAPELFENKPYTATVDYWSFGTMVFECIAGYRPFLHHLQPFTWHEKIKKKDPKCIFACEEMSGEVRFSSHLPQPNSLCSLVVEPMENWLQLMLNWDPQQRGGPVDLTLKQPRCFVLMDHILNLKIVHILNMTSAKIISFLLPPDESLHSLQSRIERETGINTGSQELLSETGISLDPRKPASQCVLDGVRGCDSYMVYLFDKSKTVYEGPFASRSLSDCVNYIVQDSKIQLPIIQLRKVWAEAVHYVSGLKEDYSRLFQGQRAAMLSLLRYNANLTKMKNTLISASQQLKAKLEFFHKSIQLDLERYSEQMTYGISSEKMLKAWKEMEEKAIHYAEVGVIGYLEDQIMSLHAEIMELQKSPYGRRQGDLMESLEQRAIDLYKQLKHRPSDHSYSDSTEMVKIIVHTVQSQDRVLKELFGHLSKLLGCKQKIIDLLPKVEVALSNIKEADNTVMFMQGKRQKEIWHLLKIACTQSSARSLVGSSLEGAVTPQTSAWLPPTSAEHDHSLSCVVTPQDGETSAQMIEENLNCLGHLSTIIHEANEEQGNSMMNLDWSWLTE
# [7] = target: T2, Inhibitor of nuclear factor kappa-B kinase subunit alpha (Homo sapiens); conditions: at 1 µM
# [8] = target: T3, Inhibitor of nuclear factor kappa-B kinase subunit beta (Homo sapiens) (UniProt O14920); conditions: at 0.1 µM
# T3 sequence (whole entry): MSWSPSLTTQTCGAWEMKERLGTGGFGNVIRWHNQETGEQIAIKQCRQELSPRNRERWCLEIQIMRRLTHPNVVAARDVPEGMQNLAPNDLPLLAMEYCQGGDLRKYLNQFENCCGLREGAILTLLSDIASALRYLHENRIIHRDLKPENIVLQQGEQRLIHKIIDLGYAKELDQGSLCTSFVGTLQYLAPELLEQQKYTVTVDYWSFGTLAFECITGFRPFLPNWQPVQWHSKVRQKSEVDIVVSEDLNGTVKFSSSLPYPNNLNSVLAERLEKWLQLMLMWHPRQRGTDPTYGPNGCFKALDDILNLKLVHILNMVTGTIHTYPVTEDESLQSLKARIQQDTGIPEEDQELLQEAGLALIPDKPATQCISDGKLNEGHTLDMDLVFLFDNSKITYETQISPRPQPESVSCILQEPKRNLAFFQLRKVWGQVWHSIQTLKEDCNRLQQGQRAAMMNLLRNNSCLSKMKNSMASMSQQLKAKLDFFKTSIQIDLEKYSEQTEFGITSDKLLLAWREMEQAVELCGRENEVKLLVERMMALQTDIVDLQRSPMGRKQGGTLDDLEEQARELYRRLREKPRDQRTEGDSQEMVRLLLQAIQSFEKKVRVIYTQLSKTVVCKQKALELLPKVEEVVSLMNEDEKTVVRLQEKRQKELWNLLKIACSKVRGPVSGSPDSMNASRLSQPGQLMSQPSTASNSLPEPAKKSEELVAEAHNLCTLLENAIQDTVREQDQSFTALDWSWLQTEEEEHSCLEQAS
# [9] = target: T3, Inhibitor of nuclear factor kappa-B kinase subunit beta (Homo sapiens); conditions: at 1 µM
# [10] = target: T4, Inhibitor of nuclear factor kappa-B kinase subunit epsilon (Homo sapiens) (UniProt Q14164); conditions: at 0.1 µM
# T4 sequence (whole entry): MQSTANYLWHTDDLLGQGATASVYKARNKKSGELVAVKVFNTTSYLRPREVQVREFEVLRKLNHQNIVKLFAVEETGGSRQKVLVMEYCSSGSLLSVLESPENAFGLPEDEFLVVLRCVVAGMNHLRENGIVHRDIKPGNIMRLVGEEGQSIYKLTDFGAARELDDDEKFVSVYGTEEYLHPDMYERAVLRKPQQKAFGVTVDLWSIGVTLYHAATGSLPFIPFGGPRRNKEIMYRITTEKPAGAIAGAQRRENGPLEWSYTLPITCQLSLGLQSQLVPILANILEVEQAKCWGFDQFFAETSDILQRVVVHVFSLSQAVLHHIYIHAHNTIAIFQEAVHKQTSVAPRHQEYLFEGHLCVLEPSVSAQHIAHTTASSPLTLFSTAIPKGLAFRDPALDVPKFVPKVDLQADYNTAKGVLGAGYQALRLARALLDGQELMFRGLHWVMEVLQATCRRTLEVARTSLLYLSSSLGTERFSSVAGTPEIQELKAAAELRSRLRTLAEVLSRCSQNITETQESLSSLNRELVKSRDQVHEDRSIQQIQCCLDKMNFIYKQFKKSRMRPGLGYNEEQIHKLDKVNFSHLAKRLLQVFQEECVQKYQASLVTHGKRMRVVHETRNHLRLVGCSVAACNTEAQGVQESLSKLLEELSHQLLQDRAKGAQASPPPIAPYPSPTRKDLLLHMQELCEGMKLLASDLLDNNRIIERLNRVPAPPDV
# [11] = target: T4, Inhibitor of nuclear factor kappa-B kinase subunit epsilon (Homo sapiens); conditions: at 1 µM
# [12] = target: T5, Serine/threonine-protein kinase Nek1 (Homo sapiens) (UniProt Q96PY6); conditions: at 0.1 µM
# T5 sequence (whole entry): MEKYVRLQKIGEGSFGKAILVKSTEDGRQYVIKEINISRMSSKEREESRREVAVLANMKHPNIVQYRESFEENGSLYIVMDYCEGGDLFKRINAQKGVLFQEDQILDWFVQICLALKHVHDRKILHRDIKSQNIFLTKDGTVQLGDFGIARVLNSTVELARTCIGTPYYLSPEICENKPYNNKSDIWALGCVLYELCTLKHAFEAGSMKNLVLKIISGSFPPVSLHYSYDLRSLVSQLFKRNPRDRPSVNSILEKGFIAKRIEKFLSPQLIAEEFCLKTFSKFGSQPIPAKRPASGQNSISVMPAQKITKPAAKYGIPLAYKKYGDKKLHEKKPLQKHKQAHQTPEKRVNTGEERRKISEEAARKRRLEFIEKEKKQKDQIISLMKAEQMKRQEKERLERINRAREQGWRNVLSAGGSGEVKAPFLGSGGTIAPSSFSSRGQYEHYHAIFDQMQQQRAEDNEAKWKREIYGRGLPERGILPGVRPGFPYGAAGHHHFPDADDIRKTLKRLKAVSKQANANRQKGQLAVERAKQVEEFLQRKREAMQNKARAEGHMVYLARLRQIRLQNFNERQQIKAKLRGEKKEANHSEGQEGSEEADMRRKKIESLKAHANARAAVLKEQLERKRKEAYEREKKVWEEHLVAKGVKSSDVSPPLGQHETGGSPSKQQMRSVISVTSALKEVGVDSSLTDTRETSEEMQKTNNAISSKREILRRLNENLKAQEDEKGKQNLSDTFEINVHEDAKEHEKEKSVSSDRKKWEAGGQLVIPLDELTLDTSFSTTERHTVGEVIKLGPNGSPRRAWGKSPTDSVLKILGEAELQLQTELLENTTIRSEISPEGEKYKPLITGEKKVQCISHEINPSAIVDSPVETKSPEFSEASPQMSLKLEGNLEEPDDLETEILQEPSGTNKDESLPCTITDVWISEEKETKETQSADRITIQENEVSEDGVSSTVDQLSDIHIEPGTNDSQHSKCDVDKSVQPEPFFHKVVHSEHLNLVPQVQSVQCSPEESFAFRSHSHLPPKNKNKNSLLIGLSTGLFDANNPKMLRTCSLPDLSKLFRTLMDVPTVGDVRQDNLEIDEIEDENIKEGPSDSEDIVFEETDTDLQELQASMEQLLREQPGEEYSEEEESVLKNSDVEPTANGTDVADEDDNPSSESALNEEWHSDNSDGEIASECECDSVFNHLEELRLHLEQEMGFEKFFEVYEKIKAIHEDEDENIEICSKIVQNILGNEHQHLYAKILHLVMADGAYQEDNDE
# [13] = target: T5, Serine/threonine-protein kinase Nek1 (Homo sapiens); conditions: at 1 µM
# [14] = target: T6, Serine/threonine-protein kinase Nek2 (Homo sapiens) (UniProt P51955); conditions: at 0.1 µM
# T6 sequence (whole entry): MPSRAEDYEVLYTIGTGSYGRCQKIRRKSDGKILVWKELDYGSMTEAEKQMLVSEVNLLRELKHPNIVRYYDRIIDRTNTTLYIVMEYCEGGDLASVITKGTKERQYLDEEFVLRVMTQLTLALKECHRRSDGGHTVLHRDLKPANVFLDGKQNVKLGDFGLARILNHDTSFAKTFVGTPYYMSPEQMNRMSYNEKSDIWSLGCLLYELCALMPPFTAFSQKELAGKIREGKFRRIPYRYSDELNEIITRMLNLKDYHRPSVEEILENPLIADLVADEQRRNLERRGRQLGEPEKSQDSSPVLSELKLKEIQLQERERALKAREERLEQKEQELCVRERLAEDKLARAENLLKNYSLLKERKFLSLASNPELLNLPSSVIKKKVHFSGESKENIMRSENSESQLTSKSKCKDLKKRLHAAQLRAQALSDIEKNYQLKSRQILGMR
# [15] = target: T6, Serine/threonine-protein kinase Nek2 (Homo sapiens); conditions: at 1 µM
# [16] = target: Serine/threonine-protein kinase Nek6 (Homo sapiens) (UniProt Q9HC98); conditions: at 0.1 µM
# [17] = target: Serine/threonine-protein kinase Nek6 (Homo sapiens) (UniProt Q9HC98); conditions: at 1 µM
# [18] = target: Serine/threonine-protein kinase Nek7 (Homo sapiens) (UniProt Q8TDX7); conditions: at 0.1 µM
# [19] = target: Serine/threonine-protein kinase Nek7 (Homo sapiens) (UniProt Q8TDX7); conditions: at 1 µM
# [20] = target: T7, Serine/threonine-protein kinase Nek9 (Homo sapiens) (UniProt Q8TD19); conditions: at 0.1 µM;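 also: reported value is the mean percent inhibition of NEK9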
# T7 sequence (whole entry): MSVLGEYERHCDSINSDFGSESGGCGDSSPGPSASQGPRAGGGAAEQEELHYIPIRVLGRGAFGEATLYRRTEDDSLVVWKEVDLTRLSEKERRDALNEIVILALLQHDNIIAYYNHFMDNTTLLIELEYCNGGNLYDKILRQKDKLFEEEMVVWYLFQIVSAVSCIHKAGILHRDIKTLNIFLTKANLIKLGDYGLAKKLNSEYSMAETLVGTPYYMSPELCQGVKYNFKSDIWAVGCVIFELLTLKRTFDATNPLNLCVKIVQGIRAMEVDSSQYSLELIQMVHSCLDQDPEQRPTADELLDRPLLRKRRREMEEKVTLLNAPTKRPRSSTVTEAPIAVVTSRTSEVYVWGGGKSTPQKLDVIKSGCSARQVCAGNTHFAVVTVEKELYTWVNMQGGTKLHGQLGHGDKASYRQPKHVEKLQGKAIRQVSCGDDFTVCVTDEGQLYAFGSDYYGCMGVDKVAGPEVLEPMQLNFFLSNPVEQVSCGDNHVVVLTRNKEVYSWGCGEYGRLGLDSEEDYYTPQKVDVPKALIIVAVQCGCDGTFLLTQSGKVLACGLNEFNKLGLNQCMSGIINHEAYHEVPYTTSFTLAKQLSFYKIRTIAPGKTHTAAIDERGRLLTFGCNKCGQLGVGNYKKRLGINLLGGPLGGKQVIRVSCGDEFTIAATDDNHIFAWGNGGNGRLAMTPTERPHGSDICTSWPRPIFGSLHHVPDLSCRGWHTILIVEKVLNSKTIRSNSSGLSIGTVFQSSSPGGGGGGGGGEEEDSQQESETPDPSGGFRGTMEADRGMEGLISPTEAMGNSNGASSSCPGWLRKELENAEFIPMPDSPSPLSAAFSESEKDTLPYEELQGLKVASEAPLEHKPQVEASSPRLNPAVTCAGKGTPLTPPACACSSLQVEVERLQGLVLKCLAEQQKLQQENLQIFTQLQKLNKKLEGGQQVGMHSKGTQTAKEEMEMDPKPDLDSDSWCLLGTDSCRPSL
# Chain of Casein kinase II subunit alpha (Homo sapiens) (P68400 whole entry, looked up): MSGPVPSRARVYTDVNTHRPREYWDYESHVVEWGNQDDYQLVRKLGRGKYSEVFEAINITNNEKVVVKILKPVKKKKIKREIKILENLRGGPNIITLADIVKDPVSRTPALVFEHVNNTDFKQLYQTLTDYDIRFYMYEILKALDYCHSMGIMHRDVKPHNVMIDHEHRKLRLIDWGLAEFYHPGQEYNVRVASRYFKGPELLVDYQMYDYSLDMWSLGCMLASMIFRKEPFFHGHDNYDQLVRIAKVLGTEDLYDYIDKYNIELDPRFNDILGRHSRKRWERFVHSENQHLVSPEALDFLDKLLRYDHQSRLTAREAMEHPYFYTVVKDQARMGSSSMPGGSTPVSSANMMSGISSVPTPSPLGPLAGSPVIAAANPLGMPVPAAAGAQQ
# Chain of Serine/threonine-protein kinase Nek6 (Homo sapiens) (Q9HC98 whole entry): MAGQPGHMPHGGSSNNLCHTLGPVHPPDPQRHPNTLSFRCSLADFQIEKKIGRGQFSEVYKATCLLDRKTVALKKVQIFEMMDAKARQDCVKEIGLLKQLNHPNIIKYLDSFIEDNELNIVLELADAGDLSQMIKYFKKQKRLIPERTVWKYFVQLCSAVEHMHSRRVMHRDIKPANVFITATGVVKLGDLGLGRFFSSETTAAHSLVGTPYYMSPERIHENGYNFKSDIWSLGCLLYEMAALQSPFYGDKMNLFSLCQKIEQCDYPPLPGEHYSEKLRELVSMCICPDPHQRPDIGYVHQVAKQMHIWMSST
# Chain of Serine/threonine-protein kinase Nek7 (Homo sapiens) (Q8TDX7 whole entry, looked up): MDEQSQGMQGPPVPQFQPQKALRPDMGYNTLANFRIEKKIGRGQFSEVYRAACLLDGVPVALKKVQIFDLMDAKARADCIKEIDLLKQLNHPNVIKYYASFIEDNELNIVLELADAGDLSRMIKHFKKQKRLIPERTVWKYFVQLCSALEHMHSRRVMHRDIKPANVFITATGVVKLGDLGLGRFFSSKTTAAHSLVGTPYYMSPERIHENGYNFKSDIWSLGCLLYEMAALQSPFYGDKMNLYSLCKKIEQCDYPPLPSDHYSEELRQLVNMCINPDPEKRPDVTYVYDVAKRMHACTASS
# Chain of Sphingosine kinase 1 (Homo sapiens) (Q9NYA1 whole entry): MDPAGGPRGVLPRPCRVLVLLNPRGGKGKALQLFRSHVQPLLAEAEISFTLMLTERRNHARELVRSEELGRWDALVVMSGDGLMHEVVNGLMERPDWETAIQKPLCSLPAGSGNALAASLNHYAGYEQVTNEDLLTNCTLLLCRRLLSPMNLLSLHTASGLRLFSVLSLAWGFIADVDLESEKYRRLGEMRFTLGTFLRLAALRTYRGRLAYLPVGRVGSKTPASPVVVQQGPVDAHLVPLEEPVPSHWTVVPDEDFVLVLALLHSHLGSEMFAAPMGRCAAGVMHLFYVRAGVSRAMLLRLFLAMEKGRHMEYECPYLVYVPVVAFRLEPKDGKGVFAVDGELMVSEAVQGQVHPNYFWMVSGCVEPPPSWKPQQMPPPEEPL
compound,measurement,setting,value
CN1CCN(Cc2ccc(-c3cc4ncnc(Nc5ccc(OCc6cccc(F)c6)c(Cl)c5)c4s3)o2)CC1,inhibition,[1],3.16% and -4.57%
same,inhibition,[2],0.42% and -0.46%
same,inhibition,[3],2.36% and -0.62%
same,inhibition,[4],12.7% and 7.35%
same,inhibition,[5],3.7% and 10.5%
same,inhibition,[6],4.53% and 11.4%
same,inhibition,[7],2.93% and 6.95%
same,inhibition,[8],2.82% and 5.97%
same,inhibition,[9],3.27% and 6.18%
same,inhibition,[10],3.75% and 4.88%
same,inhibition,[11],4.6% and 4.24%
same,inhibition,[12],1.24% and 3.95%
same,inhibition,[13],2.68% and 4.85%
same,inhibition,[14],3.46% and 4.63%
same,inhibition,[15],2.94% and 4.7%
same,inhibition,[16],-1.83% and 5.78%
same,inhibition,[17],0.03% and 5.91%
same,inhibition,[18],2.08% and 6.06%
same,inhibition,[19],5.67% and 4.39%
same,inhibition,[20],-2.04% and 6.24%

# — ChEMBL document CHEMBL1961873, “Compounds: GSK PKIS; Assays: Nanosyn kinase panel” (2012)
